Source: PubChem BioAssay (NCI)
The panel holds about 83,000 compounds, 20% with a hit somewhere; the sample as a whole holds those more often.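 Note: values are percent growth. 100 is the growth of untreated cells, values between 100 and 0 indicate rising inhibition; between -100 and 0 indicates cell death.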 Unmarked numbers belong to inactive results. Activity calls are given as the source filed them. How the source made its calls: active means growth percent below 10; inactive means the rest.

Tests used:
Assay in all cases: NCI-60 one-dose screen, 48 h (100 = growth as untreated, 0 = no growth, -100 = all killed)
HCT-15 colon = conditions: 10 µM unless noted
SNB-75 CNS = conditions: 10 µM
SNB-19 CNS = conditions: 10 µM unless noted
U251 CNS = conditions: 10 µM unless noted
PC-3 prostate = conditions: 10 µM unless noted
SK-MEL-5 melanoma = conditions: 10 µM unless noted
UACC-62 melanoma = conditions: 10 µM unless noted
LOX IMVI melanoma = conditions: 10 µM unless noted
SK-MEL-28 melanoma = conditions: 10 µM unless noted
SK-MEL-2 melanoma = conditions: 10 µM unless noted
EKVX NSCLC = conditions: 10 µM unless noted
SN12C renal = conditions: 10 µM unless noted
UO-31 renal = conditions: 10 µM unless noted
TK-10 renal = conditions: 10 µM unless noted
ACHN renal = conditions: 10 µM unless noted
CAKI-1 renal = conditions: 10 µM unless noted
A498 renal = conditions: 10 µM unless noted
CCRF-CEM leukemia = conditions: 10 µM unless noted
MOLT-4 leukemia = conditions: 10 µM unless noted
HT29 colon = conditions: 10 µM unless noted

SMILES | growth (HCT-15 colon) | growth (SNB-75 CNS) [%] | growth (SNB-19 CNS) [%] | growth (U251 CNS) [%] | growth (PC-3 prostate) | growth (SK-MEL-5 melanoma) | growth (UACC-62 melanoma) | growth (LOX IMVI melanoma) | growth (SK-MEL-28 melanoma) | growth (SK-MEL-2 melanoma) | growth (EKVX NSCLC) | growth (SN12C renal) | growth (UO-31 renal) | growth (TK-10 renal) | growth (ACHN renal) | growth (CAKI-1 renal) | growth (A498 renal) | growth (CCRF-CEM leukemia) | growth (MOLT-4 leukemia) | growth (HT29 colon)
C=C(C)[C@@H]1C[C@H](O)Cc2cc(F)ccc2N1 | 100% | 87.5 | 104 | 92.7 | 91.6% | 99.3% | 95.6% | 87.1% | 103% | 76.8% | 87.3% | 93.8% | 75.5% | 92.3% | 94.4% | 91.4% | 111% | -62.7% (active) | -28.3% (active) | –
O=c1cc(Cc2ccc([N+](=O)[O-])cc2)[nH]c(=O)[nH]1 | 96.6% | 94.4 | 97 | 103 | 92.6% | 109% | 99.9% | 103% | 114% | 94.6% | 115% | 98.4% | 67% | 97.9% | 98.1% | 110% | 110% | 91.1% | 94.9% | –
CCCCCCCCCCCC(=O)NCCC[N+](C)(C)CC(=O)[O-] | 100% | 93.4 | 88.3 | 72.2 | 31.8% | 95.6% | 78% | 79.8% | 99% | 96.3% | 103% | 103% | 97.6% | 76.6% | 109% | 95.8% | 91% | 89.5% | 78.6% | –
CCN(CC)CCCC(C)Nc1c2ccc(Cl)cc2nc2cc(OC)c(OC)cc12 (configuration not stated) | -22.4% (active) | – | – | 16.2 | 16.5% | 45.3% | -38% (active) | -53.3% (active) | -74.7% (active) | 48% | 53.7% | 34.3% | -41% (active) | 2.47% (active) | -76.2% (active) | 9.87% (active) | 54.6% | 15.5% | -8.8% (active) | -23.8% (active)
C=C1C(=O)O[C@H]2[C@H]1CC/C(Cn1cc(-c3cccc(Cl)c3)nn1)=C\CC[C@@]1(C)O[C@@H]21 | -72.3% (active) | – | 37.9 | – | -59.1% (active) | -52.6% (active) | – | -91.1% (active) | – | -40.8% (active) | -18.4% (active) | -37.1% (active) | -95.4% (active) | -97.1% (active) | -89% (active) | -82.2% (active) | -26.2% (active) | -40.8% (active) | -18.6% (active) | -56.3% (active)
Cn1ncc2c(Sc3ccc(Cl)cc3)ncnc21 | 97% | 86.7 | 81.6 | 81.9 | 78.1% | 90.1% | 87.9% | 78.3% | 102% | -13.3% (active) | 90.2% | 90.1% | 71% | 82.7% | 95.1% | – | 86.3% | 95.3% | 95.8% | –
CO[C@H]1NC(=O)N(S(=O)(=O)c2ccc(Cl)cc2)[C@@H]1OC | 102% | 93.6 | 103 | 101 | 97.3% | 108% | 100% | 105% | 106% | 113% | 101% | 102% | 88% | 103% | 105% | 92.5% | 112% | – | 102% | –
CCN(CC)CCCNc1nccc2ccc(Cl)cc12 | 104% | – | – | 96.8 | 73.6% | 99.3% | 108% | 94.7% | 117% | 114% | 103% | 99.6% | 94.7% | 99.8% | 112% | 108% | 97.9% | 93.1% | 103% | 96.9%
Cc1ccc2nc(Cl)cc(=O)n2c1 | 102% | 115 | 105 | 119 | 96.9% | 120% | 102% | 112% | 120% | 107% | 114% | 101% | 84.3% | 109% | 99.1% | 111% | 107% | 94.4% | 106% | –
ClC(Cl)c1nc(-c2cccnc2)n2nc(-c3ccccc3)cc2n1 | -21.3% (active) | – | 25.7 | – | 24.4% | 36% | 47.5% | – | 73.4% | 87.6% | 15.1% | 41.7% | 59.9% | 27.3% | -5.02% (active) | -2.31% (active) | 58.5% | – | 15% | -12.7% (active)
COc1ccc(-c2cn(-c3cccc(C(=O)/C=C/c4cc(OC)c(OC)c(OC)c4)c3)c(=O)[nH]2)cc1OC | 82.1% | 58.2 | 108 | 71.6 | 81.5% | 88.3% | 73.1% | 69.4% | 98.9% | 75.3% | 98% | 78.1% | 68.3% | 96.1% | 81.8% | 96% | 90.3% | 34.3% | 70.4% | –
C=C[C@@H]1C[C@H](O)Cc2ccccc2N1 | 103% | 102 | 108 | 99.1 | 106% | 110% | 102% | 104% | 112% | 123% | 107% | 103% | 99.5% | 95.5% | 107% | 100% | 99.9% | -30.7% (active) | – | –
NC(=S)N/N=C(/CCN1CCCC1)CC(C1=C(O)C2=CCCCC2OC1=O)c1ccccc1 (configuration not stated) | 75.6% | – | 109 | – | 85.6% | 98.3% | 97.4% | 56% | 99.6% | – | 63.3% | 85.3% | 64.5% | 120% | 89.4% | 98.6% | 109% | 48.9% | 64.8% | 36.2%
CCN(CC)CCOC(=O)C(c1ccccc1)(c1ccccc1)C(C)C | 95.9% | – | 97.1 | – | 69% | 90.6% | 100% | 71.5% | 106% | – | 81.6% | 88.1% | 51.7% | 91.6% | 92.8% | 66.8% | 70.5% | 86.4% | 86.7% | 61.4%
Cc1ccc(N2CCN(C(C)C(N)=O)CC2)cc1 (configuration not stated) | 115% | – | 101 | – | 105% | 110% | – | 107% | 119% | 134% | 118% | 92.8% | 82.2% | 114% | 106% | 107% | 115% | 98.2% | 117% | 118%
CC1CN(c2oc(-c3ccccc3)nc2C#N)CC(C)O1 (configuration not stated) | 103% | – | 100 | – | 102% | 93.1% | 97% | – | 104% | 102% | 92.6% | 97.9% | 95.2% | 116% | 103% | 87% | 93.8% | 104% | 103% | 106%
COc1ccc(-n2c(=O)sc3c(Cl)nc(C)nc32)c(OC)c1 | 61.3% | – | 49.6 | – | 85.2% | 98.1% | 78.4% | 29.1% | 83.3% | – | 75.9% | 81% | -23.2% (active) | 115% | 95.6% | -58.1% (active) | 91.1% | 55.9% | 78.2% | 74.1%
